According to PubChem BioAssay (NCI):
Compounds without any hit were thinned out: in the full panel of roughly 83,000, 20% have a hit.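 Activity criterion: percent growth below 10, measured after cells in 96-well plates were exposed to a single compound concentration for 48 hours.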 The source made the active and inactive calls.

Tests used:
Test in all cases: NCI-60 one-dose screen, 48 h (100 = growth as untreated, 0 = no growth, -100 = all killed)
SR leukemia = conditions: 10 µM unless noted
RPMI-8226 leukemia = conditions: 10 µM unless noted
OVCAR-8 ovarian = conditions: 10 µM unless noted
OVCAR-5 ovarian = conditions: 10 µM unless noted
OVCAR-4 ovarian = conditions: 10 µM unless noted
SK-OV-3 ovarian = conditions: 10 µM unless noted
IGROV1 ovarian = conditions: 10 µM unless noted
OVCAR-3 ovarian = conditions: 10 µM unless noted
HS 578T breast = conditions: 10 µM
NCI/ADR-RES ovarian = conditions: 10 µM unless noted
T-47D breast = conditions: 10 µM unless noted
BT-549 breast = conditions: 10 µM unless noted
MDA-MB-435 melanoma = conditions: 10 µM unless noted
SW-620 colon = conditions: 10 µM unless noted
MCF7 breast = conditions: 10 µM unless noted
HCT-116 colon = conditions: 10 µM unless noted
HCC-2998 colon = conditions: 10 µM unless noted
KM12 colon = conditions: 10 µM unless noted

Measured: growth

CCN(CC)CCCCCCCNc1cc(OC)cc2c(C)ccnc12
inactive: SR leukemia 73.2% | RPMI-8226 leukemia 68.9% | OVCAR-8 ovarian 67.2% | OVCAR-5 ovarian 97.5% | OVCAR-4 ovarian 21.1% | SK-OV-3 ovarian 94.9% | IGROV1 ovarian 52.6% | OVCAR-3 ovarian 20.6% | HS 578T breast 72.4% | NCI/ADR-RES ovarian 78.6% | T-47D breast 53.6% | BT-549 breast 82.6% | MDA-MB-435 melanoma 98.6% | SW-620 colon 88.6% | MCF7 breast 27.2% | HCT-116 colon 70.9% | HCC-2998 colon 90.9% | KM12 colon 89.9%

Cc1cc(C)c(C#N)c(SCC(=O)c2sc3c(C#N)c(C)cc(C)[n+]3c2[O-])n1
active: SR leukemia 5.47% | IGROV1 ovarian 9.29% | OVCAR-3 ovarian -15.9% | MDA-MB-435 melanoma -59.2%
inactive: RPMI-8226 leukemia 43.1% | OVCAR-8 ovarian 20.4% | OVCAR-5 ovarian 41.6% | OVCAR-4 ovarian 66.9% | SK-OV-3 ovarian 14.7% | HS 578T breast 21.8% | NCI/ADR-RES ovarian 12% | T-47D breast 38.1% | BT-549 breast 30.4% | SW-620 colon 20.3% | MCF7 breast 13.4% | HCT-116 colon 16.8% | HCC-2998 colon 15.8% | KM12 colon 16.4%

Cc1ccc2oc(=O)cc(-c3nc4ccc([N+](=O)[O-])cc4[nH]3)c2c1
inactive: SR leukemia 83% | RPMI-8226 leukemia 30.9% | OVCAR-8 ovarian 55.6% | OVCAR-5 ovarian 98.3% | OVCAR-4 ovarian 31.3% | SK-OV-3 ovarian 79.4% | IGROV1 ovarian 70.6% | OVCAR-3 ovarian 43.5% | HS 578T breast 63.9% | NCI/ADR-RES ovarian 20.9% | T-47D breast 25.4% | BT-549 breast 42.4% | MDA-MB-435 melanoma 64.6% | SW-620 colon 78.1% | MCF7 breast 57.2% | HCC-2998 colon 67.2%
active: HCT-116 colon 8.52%

COc1ccc(Sc2[nH]c(C=O)c3ccccc23)cc1
active: RPMI-8226 leukemia -17.3% | BT-549 breast -7.47% | MDA-MB-435 melanoma -0.922%
inactive: SR leukemia 16.6% | OVCAR-8 ovarian 69.3% | OVCAR-5 ovarian 28.5% | OVCAR-4 ovarian 60.3% | SK-OV-3 ovarian 47.7% | IGROV1 ovarian 73.1% | OVCAR-3 ovarian 65.7% | HS 578T breast 54.4% | NCI/ADR-RES ovarian 46.8% | T-47D breast 57.2% | SW-620 colon 16.1% | MCF7 breast 57.8% | HCT-116 colon 61.1% | HCC-2998 colon 16.3% | KM12 colon 22%

COc1ccccc1NC(=O)OCC12COCN1COC2
inactive: SR leukemia 93.8% | RPMI-8226 leukemia 99.8% | OVCAR-8 ovarian 96% | OVCAR-5 ovarian 96.4% | OVCAR-4 ovarian 105% | SK-OV-3 ovarian 105% | IGROV1 ovarian 109% | OVCAR-3 ovarian 116% | HS 578T breast 110% | NCI/ADR-RES ovarian 107% | T-47D breast 102% | BT-549 breast 117% | MDA-MB-435 melanoma 102% | SW-620 colon 101% | MCF7 breast 92.4% | HCT-116 colon 113% | HCC-2998 colon 116%

COc1ccc(/C=C2\CCCC3=C2N=C2SC(C)=NN2C3c2ccc(OC)c(OC)c2)cc1OC (stereo not given)
active: RPMI-8226 leukemia -24.9% | OVCAR-8 ovarian -4.14% | HCT-116 colon -28.1%
inactive: SR leukemia 14.3% | OVCAR-5 ovarian 26.5% | OVCAR-4 ovarian 41.4% | SK-OV-3 ovarian 62.8% | IGROV1 ovarian 30.4% | OVCAR-3 ovarian 23.8% | HS 578T breast 86.2% | NCI/ADR-RES ovarian 17.7% | T-47D breast 48.3% | BT-549 breast 33.9% | MDA-MB-435 melanoma 11.6% | SW-620 colon 27.3% | MCF7 breast 19.3% | HCC-2998 colon 30.5% | KM12 colon 15.5%

NC(=O)c1noc(C(=O)c2ccccc2)c1N
inactive: SR leukemia 90.8% | RPMI-8226 leukemia 99.4% | OVCAR-8 ovarian 97.3% | OVCAR-5 ovarian 100% | OVCAR-4 ovarian 89.4% | SK-OV-3 ovarian 107% | IGROV1 ovarian 90.4% | OVCAR-3 ovarian 96.9% | HS 578T breast 112% | NCI/ADR-RES ovarian 112% | T-47D breast 100% | BT-549 breast 98.2% | MDA-MB-435 melanoma 95.6% | SW-620 colon 101% | MCF7 breast 97.3% | HCT-116 colon 85.4% | HCC-2998 colon 119% | KM12 colon 98.7%

O=c1[nH]c2cc(Cl)c(Cl)cc2o1
inactive: SR leukemia 126% | RPMI-8226 leukemia 111% | OVCAR-8 ovarian 104% | OVCAR-5 ovarian 113% | OVCAR-4 ovarian 106% | SK-OV-3 ovarian 107% | IGROV1 ovarian 138% | OVCAR-3 ovarian 102% | HS 578T breast 100% | NCI/ADR-RES ovarian 116% | T-47D breast 121% | BT-549 breast 132% | MDA-MB-435 melanoma 103% | SW-620 colon 98.9% | MCF7 breast 105% | HCT-116 colon 98.9% | HCC-2998 colon 117% | KM12 colon 111%

c1ccc(-c2[nH]c3ccccc3c2-c2ccccc2)cc1
inactive: SR leukemia 88.6% | RPMI-8226 leukemia 32.6% | OVCAR-8 ovarian 92% | OVCAR-5 ovarian 91.8% | OVCAR-4 ovarian 78% | SK-OV-3 ovarian 95% | IGROV1 ovarian 120% | OVCAR-3 ovarian 96.1% | HS 578T breast 106% | NCI/ADR-RES ovarian 95.7% | T-47D breast 66.1% | BT-549 breast 110% | MDA-MB-435 melanoma 84.6% | SW-620 colon 88.3% | MCF7 breast 94.9% | HCT-116 colon 81.2% | HCC-2998 colon 114%

O=C(Nc1ccccc1)C(CCCCN1C(=O)c2ccccc2C1=O)N1C(=O)c2ccccc2C1=O (stereo not given)
inactive: SR leukemia 92.7% | RPMI-8226 leukemia 86.2% | OVCAR-8 ovarian 103% | OVCAR-5 ovarian 103% | OVCAR-4 ovarian 106% | SK-OV-3 ovarian 107% | IGROV1 ovarian 110% | OVCAR-3 ovarian 107% | HS 578T breast 106% | NCI/ADR-RES ovarian 98.6% | T-47D breast 105% | BT-549 breast 104% | MDA-MB-435 melanoma 108% | SW-620 colon 102% | MCF7 breast 101% | HCT-116 colon 107%

COc1cc(-c2csc(NC(=O)Nc3cccc(C(F)(F)F)c3)n2)cc(OC)c1OC
inactive: SR leukemia 67.3% | RPMI-8226 leukemia 18.6% | OVCAR-8 ovarian 22.6% | OVCAR-5 ovarian 80.3% | OVCAR-4 ovarian 29.9% | SK-OV-3 ovarian 80.7% | IGROV1 ovarian 59.6% | OVCAR-3 ovarian 37.7% | HS 578T breast 71.2% | NCI/ADR-RES ovarian 26.5% | BT-549 breast 43.8% | MDA-MB-435 melanoma 57.1% | SW-620 colon 74.3% | MCF7 breast 35.5% | HCT-116 colon 46.9% | HCC-2998 colon 81.1% | KM12 colon 34.5%
active: T-47D breast 7.61%

Nc1nc(N)c2cc(CNc3ccc(Cl)c(Cl)c3)ccc2n1
active: SR leukemia -55.1% | RPMI-8226 leukemia -31.5% | OVCAR-8 ovarian -1.81% | T-47D breast -52.6% | MDA-MB-435 melanoma -1.48% | SW-620 colon -80.3% | MCF7 breast -74.8% | HCT-116 colon -88.8% | HCC-2998 colon -70.3%
inactive: OVCAR-5 ovarian 48.4% | OVCAR-4 ovarian 49.8% | SK-OV-3 ovarian 49.9% | IGROV1 ovarian 15.9% | OVCAR-3 ovarian 12.1% | HS 578T breast 28.8% | NCI/ADR-RES ovarian 28.3% | BT-549 breast 59.1%

O=C(CN1CCN(c2ccccc2)CC1)N1CCN(c2nnc(-c3ccc(Cl)cc3)c(-c3ccc(Cl)cc3)n2)CC1
inactive: SR leukemia 23.1% | OVCAR-8 ovarian 68% | OVCAR-5 ovarian 111% | OVCAR-4 ovarian 45.5% | SK-OV-3 ovarian 103% | IGROV1 ovarian 50.7% | OVCAR-3 ovarian 64.3% | HS 578T breast 77.5% | NCI/ADR-RES ovarian 60.4% | T-47D breast 36.1% | BT-549 breast 46.2% | MDA-MB-435 melanoma 48.2% | SW-620 colon 68.8% | MCF7 breast 33% | HCT-116 colon 25% | HCC-2998 colon 62.4% | KM12 colon 46.1%
active: RPMI-8226 leukemia -39.6%

CCCc1n(Cc2ccc3ccccc3n2)cc[n+]1Cc1ccc2ccccc2n1
active: RPMI-8226 leukemia -10.8% | OVCAR-4 ovarian 8.56% | OVCAR-3 ovarian 9.64% | T-47D breast 7.17% | MDA-MB-435 melanoma 7.6%
inactive: SR leukemia 13% | OVCAR-8 ovarian 35.6% | OVCAR-5 ovarian 47.7% | SK-OV-3 ovarian 61.6% | IGROV1 ovarian 30.6% | HS 578T breast 58.8% | NCI/ADR-RES ovarian 98.4% | BT-549 breast 13.9% | SW-620 colon 36.7% | MCF7 breast 15.3% | HCT-116 colon 22.9% | HCC-2998 colon 26.2% | KM12 colon 15.7%

COc1cc2nccc(Oc3ccc(NC(=O)C4(C(=O)Nc5ccc(F)cc5)CC4)cc3)c2cc1OC(=O)c1ccc(N)cc1
inactive: RPMI-8226 leukemia 10.4% | OVCAR-8 ovarian 51.9% | OVCAR-5 ovarian 31% | OVCAR-4 ovarian 51.7% | SK-OV-3 ovarian 69.6% | IGROV1 ovarian 60.7% | OVCAR-3 ovarian 47.5% | NCI/ADR-RES ovarian 35.5% | T-47D breast 19.5% | BT-549 breast 36.1% | MDA-MB-435 melanoma 33.2% | SW-620 colon 33.5% | MCF7 breast 23.8% | HCT-116 colon 23.1% | HCC-2998 colon 25.8% | KM12 colon 12.3%
active: SR leukemia 9.85% | HS 578T breast -16.9%

COc1ccc(C2C3=C(COC3=O)N(CCO)c3cc(OC)c(OC)cc32)cc1 (stereo not given)
inactive: SR leukemia 93.1% | RPMI-8226 leukemia 96.1% | OVCAR-8 ovarian 108% | OVCAR-5 ovarian 104% | OVCAR-4 ovarian 105% | SK-OV-3 ovarian 106% | IGROV1 ovarian 119% | OVCAR-3 ovarian 109% | HS 578T breast 106% | NCI/ADR-RES ovarian 105% | T-47D breast 91.3% | BT-549 breast 100% | MDA-MB-435 melanoma 112% | SW-620 colon 101% | MCF7 breast 103% | HCT-116 colon 103%
